Assay outcomes (PubChem BioAssay)
Hits are enriched below; roughly 6% of the tested compounds scored in any of these assays.
D3 antag: D3 dopamine receptor (human) antagonism; P35462; D3R cells, DiscoveRx beta-arrestin luminescence, antagonist mode; stronger effect = lower value; max response, negative = inhibition, %; hit rate 2.5% among 360,000; in the data active = max response below about -50%; inconclusive = no clear call, values can overlap the other calls
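Cells plated overnight at 1500 cells/well, then exposed to library compounds with dopamine controls for 90 minutes at 37 degrees C. DiscoveRx reagent added for 30–60 minutes at room temperature; luminescence read, quantitative HTS format.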
DRD3 agonist: D3 dopamine receptor (human) agonism | P35462 | D3R DiscoveRx beta-arrestin cells, luminescence, 90 min | max activation, % | hit rate 0.58% among 410,000 | AID 652048; in the data active = max activation above about 30%
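Cells at 1500/well, incubated overnight, then treated with pinned compounds (dopamine as control) for 90 min at 37 degrees C. DiscoveRx reagent added for 30 - 60 minutes at room temperature; luminescence read.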
D1 PAM: potentiators of human D1 dopamine receptor | HEK293 TREx D1 cells, calcium flux, dopamine EC20 potentiation | potentiation, % at 10 µM | hit rate 0.036% among 360,000 | AID 504651; in the data active = potentiation above about 30%
Target sequence (P21728 whole entry, looked up): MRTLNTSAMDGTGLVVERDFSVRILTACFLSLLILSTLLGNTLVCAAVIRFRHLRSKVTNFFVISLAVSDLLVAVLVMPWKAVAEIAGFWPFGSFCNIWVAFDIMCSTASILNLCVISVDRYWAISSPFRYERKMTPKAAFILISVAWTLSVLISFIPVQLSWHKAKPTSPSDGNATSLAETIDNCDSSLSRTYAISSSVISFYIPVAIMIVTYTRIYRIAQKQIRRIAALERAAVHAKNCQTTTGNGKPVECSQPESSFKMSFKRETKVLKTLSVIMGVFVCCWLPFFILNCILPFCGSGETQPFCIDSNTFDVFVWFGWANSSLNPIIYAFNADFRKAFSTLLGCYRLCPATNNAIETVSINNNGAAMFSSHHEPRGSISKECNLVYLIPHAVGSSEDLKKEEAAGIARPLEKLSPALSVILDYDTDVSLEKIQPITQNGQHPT
D1 antagonist: human D1 dopamine receptor antagonism | HEK293 TREx D1 cells, calcium flux, dopamine EC80; stronger effect = lower value | activity change, negative = inhibition, % at 10 µM | hit rate 3.2% among 360,000 | AID 504652; in the data active = activity change below about -30%
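Cells carrying a force-coupled, tetracycline-inducible human D1 receptor report calcium flux. Each well gets a 10 s baseline, compound with 180 s monitoring, then an EC80 dopamine stimulus with a second 180 s kinetic read.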
D1 agonist: agonists of human D1 dopamine receptor; P21728; HEK293 T-REx D1 cells, calcium flux, agonist mode; activation, % at 2 µM; hit rate 1% among 360,000; in the data active = activation above about 30%
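Tetracycline-induced HEK293 TREx D1 cells, force-coupled to calcium signalling, were dye-loaded with a no-wash calcium kit. Compound was pin-added after a 10 s baseline. Fluorescence was read kinetically at 1 cycle/s for 180 s, with calcium rises flagged as agonism.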
Hits are given with their value; - = inactive; ? = inconclusive; . = no result given.

SMILES	D3 antag	DRD3 agonist	D1 PAM	D1 antagonist	D1 agonist
CCc1ccc2c(c1)N(CC(C)CN(C)C)c1ccccc1S2 (configuration not stated)	.	-	.	.	.
CCCCCCCCC1=NCCc2c1[nH]c1ccccc21	-	-	-	-	38.2
CN1CCN(S(=O)(=O)c2ccc(N(C)Cc3cccs3)nc2)CC1	-	-	-	-38.1	-
COc1ccc(C(=O)C2CCCN(Cc3ccc(C#CCCO)cc3)C2)c(OC)c1 (configuration not stated)	-116	-	-	-	-
O=C(Nc1cccc(C(F)(F)F)c1)Nc1ccc2snnc2c1	.	-	-	-69	37
CCC(=O)Nc1ccccc1-c1nc2ccccc2n(CC(=O)c2ccc(C)c(C)c2)c1=O	.	-	-	-	-
O=C(NCCC1=CCCCC1)C(c1ccccc1)c1ccccc1	-	-	-	-33	-
Cc1nc2ncnn2c(C)c1Cc1ccccc1Cl	-82	-	.	-	-
Cc1cccc(Cc2c(C)nc3nc(SCc4ccccc4F)nn3c2C)c1	.	-	-	-	-
CCc1cccc(-n2nnc(-c3nc(-c4ccccc4Cl)no3)c2N)c1	.	-	-	-	-
CC(NC(=O)c1cc2cc(Br)ccc2oc1=N)c1ccccc1 (configuration not stated)	-	-	-	-53	-
CN(Cc1cc(Cl)cc(Cl)c1)CC(C(=O)c1ccccc1)c1ccccc1 (configuration not stated)	-	-	.	.	.
O=C(NC1CCCC1)C(c1ccncc1)N(C(=O)Cc1cccs1)c1cccc(F)c1 (configuration not stated)	-	-	-	-32	-
COc1ccc(-c2nc3ccccc3[nH]2)cc1	-	-	-	-	-
C/C(=N\NC(=O)c1cc(C)oc1C)c1ccc2ccccc2c1	-	-	-	-42	-
CC(C)N1CCN(c2ccc(OC[C@H]3CO[C@](Cn4cncn4)(c4ccc(Cl)cc4Cl)O3)cc2)CC1	-	-	-	-44	62
COc1nc(-c2ccc(C)cc2)ccc1-c1noc(-c2ccc(C(C)(C)C)cc2)n1	.	-	-	-	-
CCOc1ccc(-c2cc3c(=O)n(Cc4nc(-c5ccc(OCC)c(OC)c5)oc4C)ccn3n2)cc1Cl	.	-	-	-	-
Cc1ccc(-c2noc(CCC(=O)N(C)c3ccccc3F)n2)cc1	.	-	-	-	-
CC1=C(C(=O)Nc2ccc(C)c(C)c2)C2(CCCCCC2)OC1=O	.	-	-	-	-
O=C(Cc1ccc(Br)cc1)NC1CCN(Cc2ccccc2)CC1	-	-	-	-	-
Cc1ccc(NC(=O)Nc2nnc(SCC(=O)N3CCCCC3)s2)cc1	.	-	-	.	-
O=C(Nc1c2c(nc3ccccc13)CCCC2)c1ccccc1F	-	-	-	-37.3	-
O=C(O)Cc1nnc(-c2cc3ccccc3[nH]2)s1	.	.	-	-36.6	-
O=C(O)c1ccccc1-c1ccc(/C=C/c2cc(C(F)(F)F)[nH]c(=O)n2)o1	-	-	-	-	145.6
SMILES	D3 antag	DRD3 agonist	D1 PAM	D1 antagonist	D1 agonist
CC(=O)c1ccc(NC(=O)COc2ccccc2-c2nc(-c3cccc(C)c3)no2)cc1	.	-	-	-	-
N#Cc1nc(Nc2cc(F)cc(F)c2)nc(NC2CCCC2)n1	.	.	-	-	-
COc1ccc(CC(C)CC(=O)NCCc2ccc(OC)c(OC)c2)cc1 (configuration not stated)	-	-	-	-75	-
COc1cccc(C(=O)Nc2nc(-c3nnn(-c4ccccc4C(F)(F)F)c3C)ns2)c1	.	-	-	-	-
O=S(=O)(NCc1ccccc1Cl)c1ccc(-n2cccn2)cc1	-	-	-	-30.7	-
O=C(OCc1cc(=O)n2nc(C3CC3)sc2n1)c1ccc(NC(=O)c2ccccc2Cl)cc1	.	-	-	-	-
Cc1oc(-c2ccccc2F)nc1CS(=O)(=O)CC(=O)NCCCN1CCN(C)CC1	-	-	-	-	-
CCOC(=O)C1(C)C=C(Nc2ccc(OC)cc2)C(=O)N1c1ccccc1 (configuration not stated)	.	-	-	-42	-
CN1CCN(c2nc(-c3cccs3)cc(C(F)(F)F)n2)CC1	-94	-	-	-	-
Nc1nccnc1C(=O)OCC(=O)NCCc1ccc(Cl)cc1	-	-	-	-47	-
Cc1nc2cc(-c3cccc(F)c3)nn2c(C)c1CCC(=O)Nc1ccccc1C(N)=O	.	-	-	-	-
CC(NC(=O)/C(C#N)=C/c1ccc([N+](=O)[O-])o1)c1ccccc1 (configuration not stated)	-96	-	-	-	-
Cc1cc(CSc2nc(C)cc(=O)[nH]2)c2ncccc2c1	-	31	-	-	-
CCCCNS(=O)(=O)c1ccc(S(=O)(=O)N2CCC3(CC2)OCCO3)cc1	-	-	-	-45.8	-
NC(=O)Oc1ccc(Cc2ccccc2)cc1	.	-	.	.	.
C=CC#CC1(O)CC(C)N(C)CC1C (configuration not stated)	-66.1	-	-	-	-
COc1ccc(OC)c(Nc2nc(-c3cccs3)cs2)c1	-	-	-	-	-
CCc1sc(C(=O)NCCc2ccc(S(N)(=O)=O)cc2)cc1Br	-	-	-	-30	-
COc1cccc(NC(=O)C2CCN(c3ccc(Sc4ccc(C)cc4)nn3)CC2)c1	.	-	-	-	-
COc1cc(-c2nc(-c3ccccc3)c(-c3ccc(Br)cc3)[nH]2)cc(OC)c1O	.	-	-	-	-
COc1ccc(COCC(O)CN2CCc3ccccc3C2)cc1OC (configuration not stated)	-61	-	-	-	-
O=C(NNC(=S)Nc1ccccc1)Nc1ccccc1	-	-	-	-	-
CC(C)(C)OC(=O)NCCc1nnc(SCC(N)=O)o1	-	-	-	-	-
CC1=CC(C)(C)N(C(=O)c2ccccc2)c2ccc(C)cc21	-	-	-	-	57
Nc1cccc(P(=O)(c2ccccc2)c2ccccc2)c1	-	-	-	-	-
SMILES	D3 antag	DRD3 agonist	D1 PAM	D1 antagonist	D1 agonist
COc1cc(OC)c(S(=O)(=O)NCc2ccco2)cc1S(=O)(=O)NCc1ccco1	-	-	-	-	-
N=c1c(C(=O)NCC2CCCO2)cc2c(=O)n3ccccc3nc2n1Cc1ccccc1Cl (configuration not stated)	-	-	-	-39.2	-
CCCCn1c(O)c(N=Nc2ccccn2)c2ccccc21	-	-	-	-	-
O=C(O)c1ccccc1N/N=C/c1c(Sc2nnnn2-c2ccccc2)nc2ccccn2c1=O	-	-	-	-43	-
CN(CCNC(=O)c1cccc(N2CCCC2=O)c1)Cc1ccccc1	-58.4	-	-	-	-
CCOc1ccccc1-n1nnnc1SCc1nc2ccccc2s1	-	-	-	-31	-
